For 14 compounds, growth results are on record in PubChem BioAssay (NCI).

Test systems include T-47D breast; BT-549 breast; MDA-MB-435 melanoma; SW-620 colon; MCF7 breast; HCT-116 colon; HCC-2998 colon; KM12 colon.
Assay in all cases: NCI-60 one-dose screen, 48 h (100 = growth as untreated, 0 = no growth, -100 = all killed)
Settings in all cases: 10 µM unless noted

This is part of a sample that, as a whole, favours compounds with a hit. Of some 83,000 tested, about 20% had one in any assay.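 Negative percent growth values reflect cell death: -40 means 40% of the cells present at the start died, and -100 means all died.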 Values without a mark were called inactive. Calls of active or inactive are those of the source. How the source made its calls: active means growth percent below 10; inactive means the rest.

As to `Cc1ccc(C(CN(C)C)C(=O)c2ccccc2)cc1` (configuration not stated), the growth is 33% in the experiment with T-47D breast; -4.79% (active) in the experiment with BT-549 breast; 18.2% with MDA-MB-435 melanoma; -53.8% (active) with SW-620 colon; -0.801% (active) in the experiment with MCF7 breast; -86.4% (active) with HCT-116 colon. The results for the growth in the experiment on HCC-2998 colon and with KM12 colon were 101% and 33.9%, respectively.

For the compound `COc1cc(C2CC(c3ccc(C)cc3)=NN2C=O)ccc1Oc1ccnc2cc(Cl)ccc12` (configuration not stated), the growth in the experiment with T-47D breast was 76%; in the experiment on BT-549 breast it was 43.8%; with MDA-MB-435 melanoma, 99%; in the experiment with SW-620 colon, 102%; with MCF7 breast, 79.1%; with HCT-116 colon it was 46.5%. Besides, the growth with HCC-2998 colon was 69.6%; in the experiment on KM12 colon it was 104%.

As for `Clc1ccc(-c2nc(-c3cccs3)no2)cc1`, the growth is 56.9% in the experiment with T-47D breast; 102% in the experiment with BT-549 breast; 107% in the experiment with MDA-MB-435 melanoma; 91% in the experiment on SW-620 colon; 33.7% in the experiment on MCF7 breast; 97.8% with HCT-116 colon. Further, the figures for the growth in the experiment with HCC-2998 colon and in the experiment with KM12 colon were 102% and 103%, respectively.

Regarding `CN1CCC2(CC1)N=C(SCC(=O)Nc1cnc3ccccc3c1)C(c1ccc(Br)cc1)=N2`, the growth with T-47D breast was 10.5%; with BT-549 breast it was 59.4%; in the experiment on MDA-MB-435 melanoma, 1.84% (active); with SW-620 colon it was -6.58% (active); in the experiment with MCF7 breast, -42.7% (active); with HCT-116 colon it was -90.7% (active). Moreover, the growth in the experiment on HCC-2998 colon was -51.3% (active); in the experiment with KM12 colon, 41.6%.

As for `Cc1[nH]c2ccccc2c1C1=CC(=O)C=CC1=O`, the growth in the experiment with T-47D breast was 28.5%; with BT-549 breast it was 96.9%; with MDA-MB-435 melanoma it was 38.9%; with SW-620 colon it was 69.2%; with MCF7 breast, 55.3%; in the experiment on HCT-116 colon it was 82.4%. In addition, the growth with HCC-2998 colon is 98.8%; in the experiment on KM12 colon it was 88.2%.

For `COc1cc(C2CC(c3ccccc3)=NN2C=O)ccc1Oc1nc2c(c(=O)n(C)c(=O)n2C)n1C` (configuration not stated), the growth in the experiment with T-47D breast was 69.7%; in the experiment with BT-549 breast it was 95.7%; in the experiment with MDA-MB-435 melanoma it was 56.8%; in the experiment on SW-620 colon, 97.9%; with MCF7 breast it was 72.3%; with HCT-116 colon, 79.9%. Further, the growth is 77.6% in the experiment with HCC-2998 colon and 74.7% with KM12 colon.

Turning to `CC(C)(C)c1nn(-c2ccccc2)c2c1C(=O)CSC(c1ccccc1Cl)N2` (configuration not stated), the growth is 29.3% with T-47D breast; 44.6% in the experiment with BT-549 breast; -12.4% (active) in the experiment with MDA-MB-435 melanoma; 37.1% in the experiment with SW-620 colon; 17.1% in the experiment with MCF7 breast; 16.2% in the experiment on HCT-116 colon. The growth in the experiment with HCC-2998 colon is 24.9%; in the experiment on KM12 colon it was 32.5%.

For `CCCCCCCCCCCCCCCC1=NCCN1`, the growth was -15.4% (active) with T-47D breast; 98% in the experiment with BT-549 breast; 0.615% (active) in the experiment on MDA-MB-435 melanoma; 7.4% (active) in the experiment on SW-620 colon; 32% in the experiment with MCF7 breast; 34.6% in the experiment on HCT-116 colon. The growth in the experiment on HCC-2998 colon is 73.8%; in the experiment on KM12 colon it was 64.1%.

With `N/N=C(\C(=N\N)c1ccccc1)c1ccccc1`, the growth was 93% in the experiment on T-47D breast; 88% in the experiment on BT-549 breast; 103% in the experiment with MDA-MB-435 melanoma; 101% in the experiment on SW-620 colon; 90% in the experiment with MCF7 breast; 101% with HCT-116 colon. Besides, the values for the growth in the experiment on HCC-2998 colon and in the experiment on KM12 colon were 99.8% and 105%, respectively.

Take `CCN(CC)c1ccc(/C=C2/NC(=O)NC2=O)cc1`: the growth was 16.2% in the experiment with T-47D breast; 38.9% with BT-549 breast; -34.1% (active) in the experiment on MDA-MB-435 melanoma; 29% with SW-620 colon; 6.89% (active) with MCF7 breast; 20.2% in the experiment with HCT-116 colon. For the same compound, the results for the growth in the experiment with HCC-2998 colon and in the experiment on KM12 colon were 39.5% and 20.5%, respectively.

On to `C[C@@H]1N=C(c2ccc3ccccc3c2)Nc2nc3ccccn3c2C1=O`, for which the growth is 41.7% in the experiment on T-47D breast; 35.1% with BT-549 breast; -24.7% (active) with MDA-MB-435 melanoma; 26.3% with SW-620 colon; 25.2% in the experiment with MCF7 breast; 18.3% in the experiment on HCT-116 colon. Also, the growth is 77% in the experiment with HCC-2998 colon and 30.3% with KM12 colon.

In the case of `CCCCCCCC/C=C/CCCCCCCC1=NC(C)(C)CN1C(C)C`, the growth was -29.2% (active) in the experiment with T-47D breast; 60.9% in the experiment with BT-549 breast; -58.3% (active) in the experiment with MDA-MB-435 melanoma; -69.8% (active) in the experiment on SW-620 colon; -60.5% (active) with MCF7 breast; -74.8% (active) in the experiment with HCT-116 colon. The growth was -91.8% (active) in the experiment with HCC-2998 colon and -77.1% (active) in the experiment on KM12 colon.

Take `CCN(CC)c1ccc(/C=N/N=C(N)N)cc1`: the growth with T-47D breast is 63.4%; with BT-549 breast it was 51.5%; in the experiment on MDA-MB-435 melanoma it was -23% (active); in the experiment on SW-620 colon, 19.3%; in the experiment on MCF7 breast it was 15.4%; with HCT-116 colon, 32.5%. Moreover, the growth was 85.5% in the experiment with HCC-2998 colon and 25.2% in the experiment on KM12 colon.

Consider `COc1ccc(Oc2nc(Nc3ccc(N4CCOCC4)cc3)ncc2NC(=O)Nc2cccc(OC)c2)cc1`, for which the growth in the experiment with T-47D breast was 75.2%; in the experiment on BT-549 breast, 34.3%; in the experiment on MDA-MB-435 melanoma it was 60.2%; with SW-620 colon, 67.5%; in the experiment on MCF7 breast, 88.6%; with HCT-116 colon, 19%. Besides, the figures for the growth in the experiment on HCC-2998 colon and in the experiment with KM12 colon were 40.3% and 59.2%, respectively.
